HCV inh: inhibitors of hepatitis C virus infection; Potency, µM (series often up to 41.8 µM), for the others: at the highest dose activity change, negative = inhibition, hits mostly inhibitors; AID 651820; Huh7.5.1 HCVcc-Cre infection, luciferase reporter, 44 h; hit rate 3.4% among 340,000; note: potency is the fitted concentration of half-maximal effect
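Cells (1,000/well) were plated 4 h before compound, then infected with HCVcc-Cre virus (~0.5 moi). After 44 h further culture, infection was read as luciferase luminescence following a 15 min substrate incubation at room temperature.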
Lassa entry inh: Lassa virus entry inhibition. hit rate 1.2% among 300,000. Lassa virus pseudotype entry inhibition, cell reporter. Potency, µM (top dose mostly 37.9 µM), without a hit: top-dose activity change, negative = inhibition, most hits filed as inhibitors; calls by dose curve; tested in HEK293 cells; note: potency is the fitted concentration of half-maximal effect; nearly all actives have a fitted effect of over 50% in size
Pf growth 48h: P. falciparum growth inhibition at 48 hours (one generation); P. falciparum luciferase growth in erythrocytes, 48 h; Potency, µM (series often up to 28.7 µM), for the others: at the highest dose activity change, negative = inhibition, usual class: inhibitors; hit rate 5.9% among 310,000; note: potency is the fitted concentration of half-maximal effect
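Compounds are pin-transferred into medium, infected erythrocytes (2% hematocrit, 0.1% parasitemia final) are added, and plates sit one parasite generation at 37 C in 5% CO2. Detection reagent is then added and luminescence measured.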
HCMV inh: human cytomegalovirus inhibition; HFF cells, HCMV-luciferase reporter, 72 h; stronger effect = lower value; hit rate 4.5% among 410,000; activity change, negative = inhibition, % at 57.5 µM; in the data active = activity change below about -60%; inconclusive = no clear call, values can overlap the other calls; inactive = above about -39%
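Luciferase read-out from HCMV-luciferase-infected HFFs (MOI 1 PFU/cell) 72 h post infection at 37C; compounds added after 16 h cell attachment; activity normalized between buffer-only basal and Salinomycin (10uM) inhibitor controls.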
MARV entry inh: inhibitors of Marburg virus binding or cell entry; Marburg virus pseudotyped entry inhibition, cell reporter; Potency, µM (doses to about 37.8 µM), without a hit: top-dose activity change, negative = inhibition, usual class: inhibitors; hit rate 1.8% among 300,000; AID 540276; calls by dose curve; tested in HEK293 cells; note: potency is the fitted concentration of half-maximal effect
Pf growth 96h: P. falciparum growth inhibition at 96 hour, primary screen for plastid delayed-death inhibitors | P. falciparum luciferase reporter growth, 96 h | Potency, µM (titrated, usually from 28.7 µM), for the others: at the top dose activity change, negative = inhibition, hits mostly inhibitors | hit rate 6.9% among 320,000 | AID 504834; note: potency is the fitted concentration of half-maximal effect
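Delayed-death screen, second-generation endpoint: infected erythrocytes, 2% hematocrit, 0.05% parasitemia final; 96 hours at 37 C, 5% CO2; luciferase detection reagent; luminescence decrease equals reduced growth.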
An asterisk follows results filed as active; ? = inconclusive; . = no result given; [ ] = dose if it differs, or a comment. Only some compounds are listed: those with a hit (about 14% of all), similar ones and a draw of the others. Unless noted, calls come from the whole dose curve; as a rule, active = well fitted inhibition curve with a large enough effect; inconclusive = small, poorly fitted or top-dose-only effect, or another doubt; inactive = no such curve, though single readings can be large or run the other way. % is set by controls: 0 for no effect and ±100 for the full control effect.

SMILES	HCV inh	Lassa entry inh	Pf growth 48h	HCMV inh	MARV entry inh	Pf growth 96h
COc1cccc(CNCc2c(C(=O)O)c(C)n(Cc3ccc(F)cc3Cl)c2C)c1OC	.	-15%[46.1 µM]	.	21	-13%[46.1 µM]	.
CC(C)(C)CC(C)(C)SSc1n[nH]c(=S)s1	16%	30%[46.1 µM]	.	-18	3%[46.1 µM]	.
CN(C)C(=O)Nc1cccc(OC(=O)N(C)C)c1	0%	2%	-10%	-1	5%	.
CCN(CC)c1cc(C)c2cc(NC(=O)c3ccccc3OC)ccc2n1	10µM*	?	?	-60*	?	9.3µM*
CCOC(=O)c1c(S(=O)(=O)N2CCN(c3cc(Cl)ccc3C)CC2)c(C)n(C)c1C	.	4%[46.1 µM]	.	-13	.	.
CN(Cc1ccc(Br)s1)C(=O)CNC(=O)c1ccc2c(c1)OCO2	8%	0%	?	?	-24%	?
Cc1cc(-c2ccccc2)n2ncc(-c3ccccc3)c2n1	?	?	161%	-60*	3.7µM*	-1%
O=C(CSc1nc2cccnc2n1Cc1ccccc1)NC1CCCCC1	-29%	10%	10µM*	2	-21%	?
CCOC(=O)C1CCN(C(=O)c2cnn(-c3ccc(F)cc3)c2-n2cccc2)CC1	.	3%[46.1 µM]	.	-9	.	.
COc1cccc(CNC(=O)c2[nH]c3cc(C)ccc3c2Sc2ccccc2)c1	.	-8%[46.1 µM]	.	-63*	-23%[46.1 µM]	.
O=C(CN1C(=O)COc2ccccc21)N1CCc2ccccc2C1	5%	-6%	1%	19	?	10µM*
COc1ccc([C@@H]2[C@@H](C(=O)N3CCOCC3)CC(=O)N2C(=O)c2ccccc2)cc1	.	.	.	10	.	.
CCCCCCCCCCCC[N+](C)(C)CCOc1ccccc1	.	.	4.3µM*	.	.	2.4µM*
CCOC(=O)N1CCN(S(=O)(=O)c2ccc(C(=O)NNc3nc4c(C)cccc4s3)cc2)CC1	?	?	?	-103*	?	?
O=C(Nc1cccc(Cl)c1)N(Cc1nc2ccccc2c(=O)[nH]1)C1CCCC1	-12%	?	-8%	-12	?	4%
CCCCNC(=O)C1=CC(c2ccc3c(c2)OCO3)=NS(=O)(=O)N1C	.	13%[46.1 µM]	.	0	23%[46.1 µM]	.
Cc1ccc(N(NC(=O)C(O)(c2ccccc2)c2ccccc2)C(=O)CCl)cc1	3.2µM*	?	5.2µM*	-99*	13µM*	?
Cc1cc(CC(=O)O)c(C)cc1CC(=O)O	10%	0%	18%	-6	1%	-16%
COc1ccc(-c2[nH]ncc2-c2csc(C)n2)c(O)c1	1%	.	-6%	?	.	?
CCOC(=O)c1cc(-c2ccccc2)sc1NC(=O)CCN1C(=O)c2ccccc2C1=O	-17%	11%	13%	?	17%	?
CCOc1ccccc1NC(=O)c1c(NC(=O)COc2ccccc2)sc2c1CCCCC2	.	-3%[46.1 µM]	.	-2	.	.
CN(C)S(=O)(=O)c1cccc(NC(=O)CCc2nc3sc4c(c3c(=O)[nH]2)CCCC4)c1	?	.	?	-67*	.	?
CCc1ccccc1Nc1ncnc2c1cnn2-c1ccc(Cl)cc1	.	18%[46.1 µM]	.	-5	.	.
O=C(c1ccc(Cl)cc1)C1CCCN(Cc2ccc3c(c2)OCCO3)C1 (stereo unspecified)	-26%	-20%	20%	-21	?	16%
Cc1ccc2nc(N/N=C/c3ccccc3C#N)nc(-c3ccccc3)c2c1	?	?	?	?	13µM*	-72%
CCOC(=O)c1cc(C)sc1NC(=O)CSC1=NCCS1	?	?	?	-14	-14%[46.1 µM]	9.3µM*
Cc1cccc(N2C(=O)CSC23C(=O)N(CC(=O)NCc2ccccc2Cl)c2ccccc23)c1 (stereo unspecified)	.	-19%[46.1 µM]	.	9	.	.
COCCNC(=O)C1(C)CCCN(Cc2cc(-c3ccccc3)n(C)n2)C1 (stereo unspecified)	.	.	.	10	.	.
Cc1cc(N2CCN(c3nc(-c4ccccc4)cs3)CC2)c2ccccc2n1	?	?	?	?	-15%	-9%
CCc1nc2ccc(C(=O)NCCN3CCNC3=O)cn2c1N(CC)CCOC	.	.	.	6	.	.
